The values that follow come from PubChem BioAssay (NCATS).

Records with an inconclusive call do not appear. The source made the active and inactive calls. Unless noted, calls follow the shape of the dose curve; as a rule, active = well fitted curve in the direction sought with a large enough effect; inconclusive = small, poorly fitted or top-dose-only effect, or another doubt; inactive = no such curve, though single readings can be large; an effect the other way counts as inactive or inconclusive.

Experiment [1] in a line: qHTS for Inhibitors of Cell Surface uPA Generation: Validation Assay (AID 493164).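 Also: RAW 264.7 macrophage cells exposed to compound for 18 h.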 In short, it runs like this:
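ATP-Lite luminescence read-out: ATP remains high when uPA activity-dependent LF translocation into the cytoplasm is blocked. RAW 264.7 cells, 18 h compound exposure at 37 C; 7-point titration, 2.45 nM to 38.3 uM final.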
(Quantitative high-throughput screening tests each substance at several concentrations.)

The target in experiment [2] is Galactokinase (Homo sapiens) (UniProt P51570). In words: qHTS Validation Assay for Inhibitors of Human Galactokinase (GALK) (AID 493189). In short, it runs like this: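 5 nM GALK / 100 uM galactose / 35 uM ATP, 20 mM HEPES pH8.0, 5 mM MgCl2, 60 mM NaCl, 1 mM DTT, 0.01% BSA (final). RT 1 h; Kinase-Glo Plus luminescence.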
A short description of experiment [3]: Validation screen for small molecules that induce DNA re-replication in SW480 colon adenocarcinoma cells (AID 504364). The gist of the method:
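Image-based DNA content read-out: Hoechst stain 40 min, total nuclear fluorescence intensity (ex 405 nm, em 500-530 nm) after 48 h compound exposure of 250 SW480 cells/well at 37 C, 5% CO2, versus DMSO vehicle.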

The target in experiment [4] is Peptidyl-prolyl cis-trans isomerase NIMA-interacting 1 (Homo sapiens) (UniProt Q13526). In words: qHTS Validation Assay to Find Inhibitors of Pin1 (AID 504536; active = well fitted inhibition curve with a large enough effect in the polarisation, with a control signal flat, not every such curve was filed as active; the % refers to the polarisation). The gist of the method:
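Fluorescence polarization competition: compounds (titration) displace HiFluor-488-labeled Pin1-1b peptide from Pin1 (0.3 uM final) in pH 7.5 HEPES buffer with DTT, 10 min at room temperature; %Activity normalized to no-enzyme wells, curves fitted.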

Experiment [5] deals with Phosphoglycerate kinase, glycosomal (Trypanosoma brucei brucei) (UniProt P07378). In words: qHTS Validation Assay to Find Inhibitors of Phosphoglycerate Kinase (AID 504547). In short, it runs like this: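 In TEA buffer (100mM, pH 7.6) containing 5mM MgCl2 and 0.01% Tween-20, the GAPDH-coupled PGK reaction proceeded for 60 minutes at room temperature before a single luminescence reading using Kinase-Glo Plus.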

Experiment [6] concerns the target phosphoglycerate mutase (Leishmania major) (UniProt Q4Q090). The experiment is described as follows: qHTS Validation Assay to Find Inhibitors of Phosphoglycerate Mutase (AID 504548).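 Also: end-point luminescence from Kinase-GloPlus after the PGAM reaction; series mostly up to about 58 µM.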 To be noted: Potency: inhibition qHTS. The gist of the method:
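L. major PGAM (1.25nM final) was added to substrate buffer and pinned compound, incubated 45 minutes at room temperature, then Kinase-GloPlus added; luminescence read after 10 minutes. Buffer: 100 mM TEA pH 7.6, 5 mM MgCl2, 0.01% Tween-20.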

Experiment [7] has as its target Ubiquitin carboxyl-terminal hydrolase 1 (Homo sapiens) (UniProt O94782). The experiment is described as follows: Inhibitors of USP1/UAF1: Pilot qHTS (AID 504865). Also: nearly all actives have a fitted effect of over 35% in size. Also: potency is read from the fitted curve at half-maximal effect. The gist of the method: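 In 50mM HEPES pH 7.8 containing 0.5mM EDTA, 1mM TCEP, 0.1 mg/ml BSA and 0.01% Tween-20, 1nM USP1/UAF1 is exposed to compound for 15 min, then Ub-Rho (150nM final) is added and fluorescence is read over time.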

A short description of experiment [8]: qHTS for Inhibitors of ATXN expression: Validation (AID 588378). Also: series mostly up to about 57 µM; nearly all actives have a fitted effect of over 75% in size. The gist of the method: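 Compounds were pinned onto attached HEK293 cells carrying an ATXN2-firefly luciferase construct and incubated 24 hrs at 37 degrees C. Each well then received a fluorescent viability reagent followed by luciferase substrate for end-point luminescence.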
Experiment [9] is described as follows: qHTS for Inhibitors of ATXN expression: Validation of Cytotoxic Assay (AID 588349). In short, it runs like this: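 Cytotoxicity counter-screen: ATP-based luminescent viability (CellTiter Glo) after 72 hr exposure of HEK293 cells to a compound titration at 37 degrees C.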
Experiment [10] has as its target DNA dC->dU-editing enzyme APOBEC-3G (Homo sapiens) (UniProt Q9HC16). The experiment is described as follows: qHTS for inhibitors of Vif-A3G interactions: Validation (AID 588379). In short, it runs like this:
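Yellow fluorescence (Ex 488, Em 500-530) of Vif-coexpressing HeLa A3G-eYFP cells, scanned by Acumen cytometer, reports blocked A3G degradation. Cells plated at 700/well overnight at 37 deg C before compound addition, then a further overnight compound incubation at 37 deg C.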

Chain of DNA dC->dU-editing enzyme APOBEC-3G (Homo sapiens) (Q9HC16 whole entry, looked up): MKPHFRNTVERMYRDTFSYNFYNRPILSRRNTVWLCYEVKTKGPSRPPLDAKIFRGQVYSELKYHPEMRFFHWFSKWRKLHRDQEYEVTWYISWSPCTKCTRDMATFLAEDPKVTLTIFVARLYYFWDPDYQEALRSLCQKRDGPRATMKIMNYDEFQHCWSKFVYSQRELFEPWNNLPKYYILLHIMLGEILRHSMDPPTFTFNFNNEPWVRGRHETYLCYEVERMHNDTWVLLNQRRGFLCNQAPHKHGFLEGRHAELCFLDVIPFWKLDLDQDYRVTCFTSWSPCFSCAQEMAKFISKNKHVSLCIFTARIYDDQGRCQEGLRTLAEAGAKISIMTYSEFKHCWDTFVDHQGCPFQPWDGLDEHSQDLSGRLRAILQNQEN
Chain of Phosphoglycerate kinase, glycosomal (Trypanosoma brucei brucei) (P07378 whole entry, looked up): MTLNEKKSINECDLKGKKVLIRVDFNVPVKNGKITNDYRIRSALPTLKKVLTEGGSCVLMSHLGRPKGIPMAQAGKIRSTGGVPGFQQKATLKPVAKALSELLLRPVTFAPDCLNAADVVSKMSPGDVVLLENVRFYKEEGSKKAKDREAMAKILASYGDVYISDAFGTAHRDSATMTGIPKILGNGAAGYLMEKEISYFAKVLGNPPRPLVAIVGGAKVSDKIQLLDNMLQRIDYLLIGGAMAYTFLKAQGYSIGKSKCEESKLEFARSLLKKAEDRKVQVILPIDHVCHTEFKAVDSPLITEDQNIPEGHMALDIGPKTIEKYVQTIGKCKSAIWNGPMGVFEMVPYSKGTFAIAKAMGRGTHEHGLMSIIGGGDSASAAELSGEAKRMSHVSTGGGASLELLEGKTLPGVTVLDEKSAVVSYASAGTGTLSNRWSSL
Chain of Galactokinase (Homo sapiens) (P51570 whole entry, looked up): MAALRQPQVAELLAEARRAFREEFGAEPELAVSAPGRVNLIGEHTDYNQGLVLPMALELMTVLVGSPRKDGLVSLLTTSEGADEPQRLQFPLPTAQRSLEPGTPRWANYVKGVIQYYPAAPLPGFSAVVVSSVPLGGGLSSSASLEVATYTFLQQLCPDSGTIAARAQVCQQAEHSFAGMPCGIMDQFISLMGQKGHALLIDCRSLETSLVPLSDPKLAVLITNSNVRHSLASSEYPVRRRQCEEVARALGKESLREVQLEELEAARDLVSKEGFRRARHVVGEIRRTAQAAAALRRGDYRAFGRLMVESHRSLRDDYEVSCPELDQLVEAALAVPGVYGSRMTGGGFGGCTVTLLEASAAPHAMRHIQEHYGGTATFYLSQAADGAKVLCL
Chain of Peptidyl-prolyl cis-trans isomerase NIMA-interacting 1 (Homo sapiens) (Q13526 whole entry, looked up): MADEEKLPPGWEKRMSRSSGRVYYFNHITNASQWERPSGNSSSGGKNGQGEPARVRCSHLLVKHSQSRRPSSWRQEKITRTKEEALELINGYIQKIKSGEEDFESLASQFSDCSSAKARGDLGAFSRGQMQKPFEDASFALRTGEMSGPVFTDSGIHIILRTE
Chain of Ubiquitin carboxyl-terminal hydrolase 1 (Homo sapiens) (O94782 whole entry, looked up): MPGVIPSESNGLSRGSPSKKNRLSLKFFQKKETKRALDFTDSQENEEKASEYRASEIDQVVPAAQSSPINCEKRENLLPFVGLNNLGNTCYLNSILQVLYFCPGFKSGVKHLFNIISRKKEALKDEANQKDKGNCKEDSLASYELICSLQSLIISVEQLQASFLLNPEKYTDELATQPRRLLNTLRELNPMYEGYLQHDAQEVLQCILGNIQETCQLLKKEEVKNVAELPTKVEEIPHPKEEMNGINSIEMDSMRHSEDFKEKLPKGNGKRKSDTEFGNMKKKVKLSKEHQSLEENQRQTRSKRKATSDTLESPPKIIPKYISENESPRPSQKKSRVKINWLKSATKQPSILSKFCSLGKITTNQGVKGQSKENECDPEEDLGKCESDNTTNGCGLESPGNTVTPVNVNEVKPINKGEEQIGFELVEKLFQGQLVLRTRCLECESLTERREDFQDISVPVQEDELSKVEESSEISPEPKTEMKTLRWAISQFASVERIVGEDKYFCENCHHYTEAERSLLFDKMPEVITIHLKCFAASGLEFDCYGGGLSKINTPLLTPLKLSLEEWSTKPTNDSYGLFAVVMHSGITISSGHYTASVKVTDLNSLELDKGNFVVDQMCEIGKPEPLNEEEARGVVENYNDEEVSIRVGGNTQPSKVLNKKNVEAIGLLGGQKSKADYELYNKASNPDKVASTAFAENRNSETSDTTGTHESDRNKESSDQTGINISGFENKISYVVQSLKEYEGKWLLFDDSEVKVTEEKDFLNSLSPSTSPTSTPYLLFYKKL
Chain of phosphoglycerate mutase (Leishmania major) (Q4Q090 1-553): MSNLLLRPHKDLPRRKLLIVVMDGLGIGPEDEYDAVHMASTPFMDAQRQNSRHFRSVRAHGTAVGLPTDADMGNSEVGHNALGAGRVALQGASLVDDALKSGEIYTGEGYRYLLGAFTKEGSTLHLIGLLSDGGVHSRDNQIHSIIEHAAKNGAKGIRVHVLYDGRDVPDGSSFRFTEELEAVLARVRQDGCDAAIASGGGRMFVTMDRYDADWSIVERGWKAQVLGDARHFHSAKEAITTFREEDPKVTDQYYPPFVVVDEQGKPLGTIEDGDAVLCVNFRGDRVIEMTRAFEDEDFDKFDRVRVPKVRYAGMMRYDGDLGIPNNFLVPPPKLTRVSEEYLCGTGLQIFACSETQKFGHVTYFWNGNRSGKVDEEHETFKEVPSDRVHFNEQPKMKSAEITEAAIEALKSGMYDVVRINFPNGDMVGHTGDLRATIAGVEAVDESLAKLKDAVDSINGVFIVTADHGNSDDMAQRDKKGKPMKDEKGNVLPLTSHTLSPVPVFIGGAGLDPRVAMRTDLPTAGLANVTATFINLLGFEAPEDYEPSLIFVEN

Turning to `O=C(O)C1CCNCC1`, in [1], the call was inactive. Also, the Potency entry in [2], in experiment [3], in experiment [4], in experiment [5], in [6] and in [7] was “inactive” each time. For the same compound, in [8], the Potency entry is “inactive”.

Regarding `COc1ccccc1N1CCN(CCCCN2C(=O)c3ccccc3C2=O)CC1`, in experiment [1], the compound was classed as inactive. The Potency entry in [2], in [3], in experiment [4], in experiment [5], in experiment [6] and in experiment [7] was “inactive” in each case. Moreover, the Potency entry in [9], in experiment [8] and in [10] was “inactive” each time.

Take `N=C(N)c1ccc(N)cc1`: the call in [1] was inactive. Besides, the Potency entry in experiment [2], in experiment [3], in experiment [4], in experiment [5], in experiment [6] and in [7] was “inactive” throughout. The Potency result in [9] and in experiment [8] was “inactive” in each case.

For the compound `CC[N+](CC)(CC)CC(=O)Nc1c(C)cccc1C`, the compound was called inactive in experiment [1]. In addition, the Potency result in experiment [2], in experiment [3], in [4], in experiment [5], in experiment [6] and in experiment [7] was “inactive” in each case. Besides, the Potency result in experiment [9], in experiment [8] and in [10] was “inactive” throughout.

For the compound `N=C(N)SCCN`, the result in [1] was inactive. Also, the Potency entry in [2], in experiment [3], in [4], in experiment [5], in experiment [6] and in [7] was “inactive” throughout. Further, the Potency entry in experiment [9], in experiment [8] and in experiment [10] was “inactive” throughout.

On to `O=C1OC(=O)C2C3CCC(O3)C12` (stereo not given), for which the compound was called inactive in experiment [1]. For the same compound, the Potency result in [2], in experiment [3], in [4], in [5], in experiment [6] and in experiment [7] was “inactive” throughout. For the same compound, the Potency entry in [9], in experiment [8] and in [10] was “inactive” each time.

Take `NCCS(=O)O`: in experiment [1], the result was inactive. Moreover, the Potency entry in [2], in [3], in experiment [4], in experiment [5], in [6] and in experiment [7] was “inactive” in each case. In addition, the Potency entry in experiment [9], in experiment [8] and in experiment [10] was “inactive” in each case.

On to `CC1CCN(CC[C@H]2CCCN2S(=O)(=O)c2cccc(O)c2)CC1`, for which the compound was classed as inactive in experiment [1]. The Potency entry in [2], in experiment [3], in [4], in [5], in [6] and in experiment [7] was “inactive” each time. The Potency result in experiment [9], in [8] and in experiment [10] was “inactive” throughout.

Take `CCn1c(=O)[nH]c2cc(Cl)c(Cl)cc21`: the result in experiment [1] was inactive. The Potency result in experiment [2], in experiment [3], in [4], in [5], in experiment [6] and in experiment [7] was “inactive” in each case. In addition, the Potency result in experiment [9], in experiment [8] and in experiment [10] was “inactive” throughout.

`O=C(O)Cc1c[nH]c2ccc(O)cc12`: the call in [1] was inactive. For the same compound, the Potency entry in [2], in experiment [3], in experiment [4], in experiment [5], in [6] and in [7] was “inactive” in each case. Also, in [8], the Potency entry was “inactive”.

For the compound `c1ccc2nc(C3=NCCN3)ccc2c1`, in experiment [1], the call was inactive. For the same compound, the Potency result in experiment [2], in experiment [3], in [4], in experiment [5], in experiment [6] and in [7] was “inactive” each time. Further, the Potency result in experiment [9], in [8] and in experiment [10] was “inactive” throughout.

As to `C[C@H](O)C(=O)C1=Nc2c(nc(N)[nH]c2=O)NC1`, the call in experiment [1] was inactive. Moreover, the Potency entry in experiment [2], in experiment [3], in experiment [4], in experiment [5], in experiment [6] and in [8] was “inactive” each time. In addition, the Potency in experiment [7] is 56.2 µM (active).

For the compound `N=C(N)c1ccc(OCCCCCOc2ccc(C(=N)N)cc2)cc1` (tested in a mixture with another compound), the compound was called inactive in experiment [1]. Also, the Potency result in experiment [2], in experiment [3], in experiment [4], in [5], in [6] and in experiment [7] was “inactive” each time. Further, the Potency result in [8] is “inactive”.

Turning to `O=C(O)c1cc2cc(F)ccc2[nH]1`, in [1], the outcome was inactive. Also, the Potency entry in experiment [2], in experiment [3], in experiment [4], in experiment [5], in experiment [6] and in [7] was “inactive” each time. Also, the Potency entry in [8] was “inactive”.

Take `NCCCCN=C(N)N`: in [1], the compound was classed as inactive. Besides, the Potency result in experiment [2], in experiment [3], in experiment [4], in [5], in experiment [6] and in [7] was “inactive” each time. The Potency result in [9], in experiment [8] and in [10] was “inactive” each time.

For `COC(=O)[C@H](NC(=O)c1cc(-c2ccccc2)nc2ccccc12)c1ccccc1`, in experiment [1], the compound was called inactive. Besides, the Potency entry in [2], in experiment [3], in experiment [4], in experiment [5], in [6] and in [7] was “inactive” throughout. For the same compound, the Potency entry in experiment [9], in [8] and in experiment [10] was “inactive” throughout.

In the case of `CN[C@H](CC(=O)O)C(=O)O`, the compound was classed as inactive in [1]. In addition, the Potency entry in experiment [2], in [3], in experiment [4], in [5], in experiment [6] and in experiment [7] was “inactive” in each case. Also, the Potency result in experiment [9], in experiment [8] and in [10] was “inactive” throughout.

With `C[N+](C)(C)CC=O`, in experiment [1], the compound was called inactive. Besides, the Potency result in [2], in experiment [3], in experiment [4], in [5], in experiment [6] and in [7] was “inactive” throughout. In addition, the Potency entry in experiment [9] and in experiment [8] was “inactive” in each case.

Consider `NC(N)=NC(N)=Nc1ccccc1`, for which, in experiment [1], the compound was called inactive. Further, the Potency entry in experiment [2], in [3], in experiment [4], in experiment [5], in experiment [6] and in experiment [7] was “inactive” in each case. The Potency entry in [9], in experiment [8] and in [10] was “inactive” each time.

For `COc1ccc(CCN(C)CCc2ccc(OC)c(OC)c2)cc1OC`, the call in [1] was inactive. Moreover, the Potency result in experiment [2], in [3], in experiment [4], in [5], in experiment [6] and in experiment [7] was “inactive” each time. Besides, the Potency result in [9], in [8] and in [10] was “inactive” each time.

Consider `NCCCNCCCCNCCCN`, for which, in [1], the result was inactive. Moreover, the Potency result in experiment [2], in experiment [3], in [4], in experiment [5], in experiment [6] and in experiment [7] was “inactive” in each case. The Potency result in experiment [9], in [8] and in experiment [10] was “inactive” in each case.

For `CCCCCCCCCCCCCCCCCCOC[C@H](COP(=O)([O-])OCC[N+](C)(C)C)OC`, the result in [1] was inactive. For the same compound, the Potency result in experiment [2], in [3], in experiment [4], in experiment [5], in experiment [6] and in experiment [7] was “inactive” in each case. The Potency result in experiment [8] was “inactive”.

Regarding `O=C(O)C1=CCCN(CCON=C(c2ccccc2)c2ccccc2)C1`, the compound was called inactive in [1]. The Potency entry in [2], in experiment [3], in experiment [4], in experiment [5], in [6] and in experiment [7] was “inactive” in each case. Besides, the Potency result in experiment [9], in experiment [8] and in [10] was “inactive” in each case.

Regarding `O=[N+]([O-])c1cccc2cn[nH]c12`, the compound was classed as inactive in experiment [1]. Also, the Potency entry in [2], in [3], in experiment [4], in experiment [5], in experiment [6] and in experiment [7] was “inactive” throughout. Further, the Potency entry in experiment [9], in experiment [8] and in [10] was “inactive” throughout.

For `OC1(c2ccc(Cl)cc2)CCN(Cc2c[nH]c3ccccc23)CC1`, in experiment [1], the compound was classed as inactive. The Potency entry in experiment [2], in experiment [3], in experiment [4], in experiment [5], in experiment [6] and in experiment [7] was “inactive” each time. The Potency result in experiment [9] and in [10] was “inactive” each time.
